In PubChem BioAssay AID1259418 (Broad Institute, 2018):
Hit rate of the full screen: of about 3,400 compounds, about 840 (25%) were called active. About 11% were inconclusive and are not listed. A selection follows. Measured potencies and affinities stand elsewhere. Values without a mark were called inactive.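 How the source made its calls: active means fitted half-maximal concentration of signal decrease at or below twice the sample's top tested concentration; inconclusive means flat curve between -70 and -30 percent, or poor fit; inactive means flat within 30 percent, signal rise, or potency above limit.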

Assay: inhibitors of Toxoplasma growth in IFN-γ-primed HeLa – cell-based, ME49Luc, luciferase, 72 h, dose response (AID 1259418)
Conditions: T. gondii ME49Luc in IFN-y HeLa, hits give low values, -100% = high-dose IFN-γ control wells; at 19.5 µM unless noted

Compound	max activity
COc1ccc(-c2nc(NCc3ccc(C)o3)c3ccccc3n2)cc1	-32.7% [at 1.35 µM]
CN(Cc1ccco1)c1nc(-c2ccc(Cl)cc2)nc2ccccc12	-31.8% [at 0.16 µM]
COc1ccc(-c2nc(N(C)Cc3ccccc3)c3ccccc3n2)cc1	21.9%
CCCCN(C)c1nc(-c2ccc(OC)cc2)nc2ccccc12	16.9% [at 0.35 µM]
COc1ccc(-c2nc(N(CC(C)C)CC(C)C)c3ccccc3n2)cc1	-12.7% [at 0.35 µM]
Cc1ccc(-c2coc(-c3ccc(NC(=O)Nc4cc(C)cc(C)c4)cc3)n2)cc1	-13.8% [at 0.68 µM]
CCc1nc(OCC(=O)Nc2cc(C)cc(C)c2)c2ccccc2n1	9.9% [at 10 µM]
COc1ccc(S(=O)(=O)N(Cc2nc(-c3ccccc3)oc2C)c2ccccc2OC)cc1	-10.3% [at 5 µM]
COc1ccccc1N(Cc1nc(-c2ccccc2)oc1C)S(=O)(=O)c1ccc(C)cc1	13.3% [at 0.16 µM]
c1cnc(N2CCC(Oc3cnccn3)CC2)nc1	28.4% [at 10 µM]
CCc1ccccc1NC(=O)Nc1ccc(-c2nc(-c3ccc(C)cc3)co2)cc1	-15.7% [at 0.68 µM]
CCOc1ccc(CC(=O)N2CCC3(CC2)Nc2cc(OC)ccc2-n2cccc23)cc1OCC	-11.1% [at 10 µM]
COc1ccc(CNc2nc(SCc3cc(=O)n4cc(Cl)ccc4n3)nc3ccccc23)cc1	14.6% [at 5 µM]
COCC#Cc1ccc([C@@H]2[C@@H](CO)N3C(=O)CN(C(=O)c4ccncc4)C[C@H]23)cc1	28.6%
COCC#Cc1ccc([C@@H]2[C@H]3CN(C(=O)C4CCCCC4)CC(=O)N3[C@H]2CO)cc1	27.9%
COCC#Cc1ccc([C@@H]2[C@@H](CO)N3C(=O)CN(C(=O)c4ccncc4)C[C@@H]23)cc1	31.2%
COCC#Cc1ccc([C@H]2[C@@H](CO)N3C(=O)CN(C(=O)C4CCCCC4)C[C@@H]23)cc1	51.9%
COc1ccc(NC(=O)Nc2ccc(-c3nc(-c4ccc(C)cc4)co3)cc2)cc1Cl	83.9%
COc1cccc(NC(=O)CCC2Nc3c4ccccc4nc(=S)n3C2=O)c1 (stereo unspecified)	16.8% [at 0.68 µM]
Cc1ccc(Cl)cc1N(CC(=O)Nc1c(F)cccc1F)S(C)(=O)=O	6.87%
Cc1sc(-c2nc(C(C)C)cs2)cc1S(=O)(=O)N1CCC(C)CC1	11.7%
